The structures appear in SMILES notation. This is part of a sample that, as a whole, favours compounds with a hit. Of some 83,000 tested, about 20% had one in any assay.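 Assay: single dose, 48 h. Readout: percent growth (0 = no net growth; negative = cell death). Active: <10.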 Unmarked numbers belong to inactive results. Active and inactive are the calls of the source.

This experiment relates to ACHN renal. In words: NCI-60 one-dose screen, 48 h (100 = growth as untreated, 0 = no growth, -100 = all killed). To be noted: 10 µM unless noted.
`O=C1C(Cl)=C(NCCCCCCNC2=C(Cl)C(=O)c3ccccc3C2=O)C(=O)c2ccccc21`: the growth is 104%.
For the compound `CCCC/C=C/[C@@H]1C[C@H]1CCO`, the growth was 104%.
The figure for `C=C(C)[C@@H]1CC[C@]2(CO)CC[C@]3(C)[C@H](CC[C@@H]4[C@@]5(C)CC[C@H](NCO)C(C)(C)[C@@H]5CC[C@]43C)[C@@H]12` is -99.2% (active).
Then `Cc1cccc(/C=C/c2c(C(=O)/C=C/c3ccccc3)c(C)nc3ccccc23)c1`, with -23% (active).
The figure for `Cc1ccc(-c2nc(N3CCCNCC3)c3oc(-c4ccc(C)cc4)nc3n2)cc1` is -77.1% (active).
With `Cc1sc2nc(NCCc3c[nH]c4ccc(Cl)cc34)[nH]c(=O)c2c1C`, the growth is 42.9%.
The figure for `COc1ccc(OC)c(Nc2nnc(-c3ccc(O)c(OC)c3)o2)c1` is 37.9%.
Then `COc1ccccc1NC(=O)N=Nc1c(O)[nH]c2ccccc12`, with 93%.
Regarding `Nc1nc2ccccc2c2c1S(=O)(=O)c1ccc(Cl)cc1C2=O`, the growth is 17.8%.
In the case of `Nc1n[nH]c2cccc(C#Cc3cccc(C(=O)Nc4cc(C(F)(F)F)cc(C(F)(F)F)c4)c3)c12`, the growth is 76.3%.
Then `CS(=O)(=O)Nc1cc(-c2ccc3ncnc(Nc4ccc5c(cnn5Cc5ccc(F)cc5)c4)c3c2)cnc1Cl`, with 70.6%; and `Fc1cc2c(cc1Cl)N(c1ncnc3ccc(-c4ccc5n[nH]nc5c4)cc13)CC2`, with 50.1%; and `CCN1C(=S)N(c2ccccc2)C2NC(=S)N(/N=C/C=C/c3ccccc3OC)C21` (stereo unspecified), with 33.3%.
In the case of `O=c1c2cccc3c(N4CCCC4)ccc(c32)c2nc3ccccc3n12`, the growth was 52.3%.
Consider `OB1OCc2cc(/C=C/c3cccc(C(F)(F)F)c3)ccc21`, for which the growth was -91.6% (active).
The figure for `O=C(/C=C/c1ccccc1)Nc1ncc(Cc2ccccc2Cl)s1` is 33.3%; for `CN(C)CCNC(=O)c1ccc(-c2nc3ccc4[nH]ncc4c3c3c2C2CCC3C2)cc1` (stereo unspecified) it is 17.4%.
The figure for `COC12C=C/C(=C(/C(=O)OCc3ccncc3)C(=O)CCCCCCCCC3(OC)C=C/C(=C(/C(=O)OCc4ccncc4)C(=O)CCCCCCCC1)O3)O2` is -64% (active).
`O=C(/C=C/c1cccc(Cl)c1)c1cccc(OCCCOc2cccc(C(=O)/C=C/c3cccc(Cl)c3)c2)c1`: the growth is 97.3%.
As for `CCn1c(SCC(=O)N/N=C(\C)c2ccc(Cl)cc2)nc2c1c(=O)n(C)c(=O)n2C`, the growth is 99.5%.
The figure for `Cc1ccc(C[P+](c2ccccc2)(c2ccccc2)c2ccccc2)cc1` is 24.4%; for `Clc1ccc2c(NC3CCC(N4CCOCC4)CC3)ccnc2c1` (stereo unspecified) it is 73.8%; for `Cc1ccc(C2=Nc3c(N)ncnc3NC(c3cccc(Nc4ccnc5cc(C(F)(F)F)ccc45)c3)C2)cc1` (stereo unspecified) it is 58.1%.
Turning to `COc1ccc(-c2noc(C(=O)O)c2-c2cc(OC)c(OC)c(OC)c2)cc1`, the growth was 34.7%.
`CCOC(=O)c1nn(-c2ccc(S(N)(=O)=O)cc2)c2nc(C)cc(=O)n12`: the growth is 108%.
Then `CCSC(SCC)c1ccc(Cl)cc1`, with 107%.
The figure for `CSc1nc2ccccc2cc1/C=C1/C=C(c2ccccc2)NC1=O` is 102%; for `COC1/C=C/OC2(C)Oc3c(C)c(O)c4c(O)c(c(/C=N/Nc5ccc([N+](=O)[O-])cc5[N+](=O)[O-])c(O)c4c3C2=O)NC(=O)C(C)=C/C=C/C(C)C(O)C(C)C(O)C(C)C(OC(C)=O)C1C` (stereo unspecified) it is 28.1%.
`O=C1C(Cl)=C(Nc2ccc(S(=O)(=O)N3CCOCC3)cc2)C(=O)c2ccccc21`: the growth was 59%.
With `c1csc(-c2ccc(CNc3c4ccccc4nc4ccccc34)cc2)c1`, the growth is 58.6%.
`Nc1ncc(-c2ccc3ncnc(Nc4cccc(Cl)c4)c3c2)cn1`: the growth is 21.5%.
Then `CCOC(=O)C#Cc1c(C(=O)OCC)nnn1Cc1ccc([N+](=O)[O-])cc1`, with -53.6% (active); and `O=C(CSc1nc2ccc([N+](=O)[O-])cc2[nH]1)Nc1ccc([N+](=O)[O-])cc1`, with 21.4%.
Then `CC(C)(Sc1cc(C(C)(C)C)c(OC(=O)CCCC(=O)O)c(C(C)(C)C)c1)Sc1cc(C(C)(C)C)c(OC(=O)CCCC(=O)O)c(C(C)(C)C)c1`, with 26.9%; and `O=C(N(c1ccccc1)c1ccccc1)n1cc(I)c2nc(Cl)nc(Cl)c21`, with 57.9%.
Then `NC(=O)CSc1oc(-c2ccccc2)nc1S(=O)(=O)c1ccc(Br)cc1`, with 64.4%.

These data come from PubChem BioAssay (NCI).
